Source: PubChem (National Center for Advancing Translational Sciences (NCATS))
Only some compounds are listed: those with a hit (about 8.3% of all), similar ones and a draw of the others.
FMDV inh = foot and mouth disease virus antiviral activity. FMDV antiviral cell-based qHTS. Potency, µM (doses to about 57.9 µM), inactives show top-dose activity change, negative = inhibition, usual class: inhibitors. hit rate 1.2% among 410,000; calls by dose curve; tested in HEK293T cells; note: read-out not given here; potency is the fitted concentration of half-maximal effect; nearly all actives have a fitted effect of over 45% in size
HCMV inh = blocks human cytomegalovirus replication. hit rate 4.5% among 410,000. activity change, negative = inhibition, % at 57.5 µM. AID 1259415. HFF cells, HCMV-luciferase reporter, 72 h; stronger effect = lower value; in the data active = activity change below about -60%; inconclusive = no clear call, values can overlap the other calls; inactive = above about -39%
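Cell-based, HFFs, 1000 cells/well, 16 h 37C; cpds in DMSO + HCMV-luc, MOI 1 PFU/cell; 72 h 37C; OneGlo luminescence after 5 min RT; norm. to buffer vs Salinomycin 10uM.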
LASV entry inh = blocks Lassa virus binding to or entry into cells. AID 540256. Lassa virus pseudotype entry inhibition, cell reporter. Potency, µM (highest dose often 37.9 µM), inactives show at the highest dose activity change, negative = inhibition, most hits filed as inhibitors. hit rate 1.2% among 300,000; calls by dose curve; tested in HEK293 cells; note: potency is the fitted concentration of half-maximal effect; nearly all actives have a fitted effect of over 50% in size
Giardia FBPA inh = Giardia lamblia aldolase inhibition; Potency, µM (doses to about 59.6 µM), for the others: at the top dose activity, negative = inhibition, hits mostly inhibitors; purified Giardia FBPA; hit rate 0.71% among 290,000; note: potency is the fitted concentration of half-maximal effect; nearly all actives have a fitted effect of over 55% in size
Target sequence (A8B2U2 whole entry, looked up): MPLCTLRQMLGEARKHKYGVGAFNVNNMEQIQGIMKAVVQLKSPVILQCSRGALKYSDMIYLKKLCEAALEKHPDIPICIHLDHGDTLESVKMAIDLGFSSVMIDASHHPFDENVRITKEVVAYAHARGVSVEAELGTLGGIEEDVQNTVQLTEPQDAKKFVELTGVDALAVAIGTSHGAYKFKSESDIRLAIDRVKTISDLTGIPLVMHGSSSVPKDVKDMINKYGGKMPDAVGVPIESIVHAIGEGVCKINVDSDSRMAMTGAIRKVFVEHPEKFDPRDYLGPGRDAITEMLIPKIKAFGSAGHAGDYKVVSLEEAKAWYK
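Giardia FBPA (40 nM reagent) was preincubated 10 min at RT with compound (up to 57.5 uM final), then substrate plus GAPDH/TPI/NAD/arsenate coupling system with diaphorase/resazurin was added; resorufin fluorescence (525/598 nm) was read after 20 min.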
MARV entry inh = inhibitors of Marburg virus binding or cell entry; Marburg virus pseudotyped entry inhibition, cell reporter; hit rate 1.8% among 300,000; Potency, µM (series often up to 37.8 µM), inactives show at the top dose activity change, negative = inhibition, hits mostly inhibitors; calls by dose curve; tested in HEK293 cells; note: potency is the fitted concentration of half-maximal effect
HCV inhibitor = blocks hepatitis C virus. Huh7.5.1 HCVcc-Cre infection, luciferase reporter, 44 h. Potency, µM (titrated, usually from 41.8 µM), for the others: at the highest dose activity change, negative = inhibition, usual class: inhibitors. hit rate 3.4% among 340,000; note: potency is the fitted concentration of half-maximal effect
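Cells seeded at 1,000/well and cultured 4 h, then compounds added followed by HCVcc-Cre virus (~0.5 moi). After 44 h further culture, luciferase substrate was added, plates held 15 min at room temperature, and luminescence read for 15 sec.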
An asterisk follows results filed as active; ? = inconclusive; · = no result shown; [ ] = dose if it differs, or a comment. Unless noted, calls come from the whole dose curve; as a rule, active = well fitted curve in the direction sought with a large enough effect; inconclusive = small, poorly fitted or top-dose-only effect, or another doubt; inactive = no such curve, though single readings can be large; an effect the other way counts as inactive or inconclusive. % is set by controls: 0 for no effect and ±100 for the full control effect.

SMILES | FMDV inh | HCMV inh | LASV entry inh | Giardia FBPA inh | MARV entry inh | HCV inhibitor
CCC(=O)Nc1ccccc1-c1nc2ccccc2n(C(C)C(=O)Nc2ccc(OC)cc2)c1=O (centres undefined) | 39% | 5 | -25%[46.1 µM] | · | -25%[46.1 µM] | ·
CCOc1ccc(S(=O)(=O)c2c(C(=O)c3ccccc3)cnc3cc4c(cc23)OCCO4)cc1 | 29% | -76* | -9% | 1% | ? | 2%
CCOC(=O)C(Cc1ccccc1)NC(=O)CNC(=O)CNC(=O)OCc1ccccc1 (centres undefined) | 17% | -10 | 25% | 1% | -24% | 6%
Cc1cc(C)c2oc(-c3cccc(NC(=O)COc4ccc([N+](=O)[O-])cc4)c3)nc2c1 | ? | 29 | ? | · | 6%[46.1 µM] | ·
CCN1CCN(Cc2ccc(NC(=O)c3ccc(C)c(NC(=O)c4c[nH]c5cc(C(F)(F)F)ccc5c4=O)c3)cc2C(F)(F)F)CC1 | ? | -98* | · | -1% | · | ?
CCOc1ccccc1NC(=O)c1nc(S(=O)(=O)Cc2cccc(C)c2)ncc1Cl | 14µM* | -113* | 2%[46.1 µM] | · | -6%[46.1 µM] | 2.8µM*
CCN(CC)C(=O)C1CCCN(c2ncnc3c2cnn3-c2ccc(Cl)cc2)C1 (centres undefined) | 20µM* | -68* | · | -4% | · | ?
COC(=O)C1=C(C)NC(C)=C([N+](=O)[O-])[C@@H]1c1ccccc1C(F)(F)F | -11% | · | · | ? | · | ·
Cc1ccc2occ(CC(=O)N(Cc3ccccc3Cl)C3CCS(=O)(=O)C3)c2c1 (centres undefined) | -25% | 2 | -24%[46.1 µM] | · | -3%[46.1 µM] | ·
CC(C)(C)c1ccc(-c2n[nH]c(=S)n2C2CCCC2)cc1 | ? | -91* | ? | 8% | ? | ?
Cc1cccn2c(=O)c3cc(S(=O)(=O)c4ccc(F)cc4)c(=N)n(Cc4ccco4)c3nc12 | 6% | -13 | ? | 7% | ? | 2.8µM*
CCCCCCCCSC1=CC(=O)C(OC)=C(OC)C1=O | 18µM* | -87* | · | · | · | ·
Nc1ncnc2c1c(I)cn2C1OC(CO)C(O)C1O (centres undefined) | -11% | · | · | 1% | · | ·
CC(=O)Nc1sc2c(c1CN1CCN(c3ccc(F)cc3)CC1)CCCC2 | ? | 1 | ? | -2% | 10µM* | ?
CN(C)CCCN(C(=O)c1ccc(C(=O)c2ccccc2)cc1)c1nc2ccc(F)cc2s1 | ? | -15 | · | -6% | · | -8%
COC(=O)NC(CC(C)=O)c1cccs1 (centres undefined) | · | · | · | -1%[12.9 µM] | · | ·
CC12CN3CC(C)(CN(C1)C3c1ccc3c(c1)OCO3)C2O (centres undefined) | -17% | -15 | · | 1% | 3% | 7%
CN1CCN(c2cc(N3CCCC3)c([N+](=O)[O-])cc2F)CC1 | -7% | -27 | 3% | 4% | 11%[46.1 µM] | ?
CCN(CC)CCN(C(=O)c1cc2ccccc2cc1OC)c1nc2ccc(F)cc2s1 | -29% | 19 | -20%[46.1 µM] | ? | 5.6µM* | ?
O=[N+]([O-])c1ccc(Nc2nc(N/N=C/c3cccc(F)c3)nc(N3CCCC3)n2)cc1 | ? | 38 | ? | 9% | ? | ?
COc1cccc(CN2CCC(N(CCc3ccccc3)Cc3ccccc3)CC2)c1OC | ? | -64* | ? | -28% | 7.9µM* | 11µM*
N#CC1c2ccccc2-n2nncc2CN1Cc1cc(Cl)cc(Cl)c1 (centres undefined) | 8.9µM* | -100* | · | · | · | 5.6µM*
Cc1ccc(OCCCSc2nc(-c3ccc(C(C)(C)C)cc3)nc3cc(=O)[nH]n23)cc1C | -9% | ? | 22%[46.1 µM] | · | · | ·
Cc1cccc(N2CCN(C(=O)c3cn(C4CCCCC4)c(=O)c4c3c3ccccc3n4C)CC2)c1C | -7% | -16 | ? | · | ? | ·
Cc1cc(C)cc(OCC(=O)Nc2ccc(-c3nc4ccccc4o3)cc2)c1 | -9% | -23 | 26%[46.1 µM] | · | · | ·
SMILES | FMDV inh | HCMV inh | LASV entry inh | Giardia FBPA inh | MARV entry inh | HCV inhibitor
O=C(NC(=S)Nc1ccc(N2CCOCC2)cc1)c1ccc(Cl)cc1 | ? | -1 | -2% | -4% | ? | 1%
COc1ccc(NC(=O)Cc2c(SC)c3ccccc3n2Cc2ccccc2)cc1 | -22% | -87* | -25% | 6% | ? | 16%
CCOC(=O)c1c(-c2ccccc2)csc1NC(=O)C1CCCO1 (centres undefined) | · | 10 | -21% | 7% | -19% | 10µM*
COc1ccc(C[C@@H]2c3cc(O)c(OC)cc3CCN2C)cc1O | ? | 14 | -7% | 0% | -2% | 9%
NC(=O)c1c(NC(=O)CS(=O)(=O)c2ccc(Cl)cc2)sc2c1CCCC2 | 0% | 0 | 13%[46.1 µM] | · | · | ·
Cc1ccc2c(c1)C1CN(C)CCC1N2Sc1ccccc1[N+](=O)[O-] (centres undefined) | ? | -9 | 7.1µM* | -6% | ? | -11%
CCOc1ccc(N(C(=O)c2snc(C(N)=O)c2N)C(C(=O)NCC2CCCO2)c2ccco2)cc1 (centres undefined) | -6% | -36 | ? | 4% | 13µM* | -20%
O=C(CCN1CCCCC1)Nc1ccc(Br)cc1C(=O)c1ccccc1 | -22% | ? | -9%[46.1 µM] | 3% | 13µM* | ?
COC(=O)C/C=C1\c2ccccc2[C@H](OC)[C@H]1C | · | · | · | 1%[12.9 µM] | · | ·
CCN(CC(=O)Nc1c(C(=O)OC)[nH]c2ccccc12)c1ccc2c(c1)OCO2 | -28% | 1 | -9% | 18% | 6.5µM* | ?
COc1ccc(N2CC(O)=C(c3nc(-c4ccccc4)cs3)C2=N)cc1 | -3% | -26 | · | 0% | · | -13%
CCC(C)n1c(O)c(C=NCCc2ccccc2)c(=O)[nH]c1=S (centres undefined) | 0% | 9 | · | -10% | · | 3%
O=C1C2CCCN2C(c2cccs2)N1c1ccc(Cl)cc1 (centres undefined) | 13% | -74* | 7.3µM* | 4% | ? | 1%
